The source made the active and inactive calls. Cut-off read from the data, not from the text of the source: active = fold change mostly below about -2 (no sharp cut-off); inactive = mostly above about -1.8.
Test: modulation of TERT promoter-driven luciferase – cell-based, luciferase reporter, human, primary screen (AID 1259240)
Details: A2780 TERT promoter luciferase reporter, 16 h; at 20 µM, fold versus average of vehicle-only wells unless noted
With Cc1cc(Cl)cc2c1NC(c1cccnc1)C1CC=CC21 (centres undefined) the fold change was -2.25 (active). In the case of CC12CC(c3ccccc3O1)C(C(=O)OCc1ccccc1)C(=O)N2 (centres undefined), the fold change is reported as -2.11 [at 20 µM] (active). For Cc1oc(-c2ccccc2F)nc1CN1C(=O)CN=C(c2ccccc2)c2ccccc21, the fold change was -1.14 (inactive). For Clc1ccc(Cl)c2c1NC(c1cccnc1)C1CC=CC21 (centres undefined), the outcome was “inactive”. In the case of CCOC(=O)C1CC2CCCN2C12C(=O)N(Cc1ccccc1)c1ccccc12 (centres undefined), the fold change is reported as -1.82 [at 20 µM] (inactive). For Cc1nnc2ccc(N3CCN(C)CC3)nn12, the fold change was -1.19 [at 20 µM] (inactive). In the case of N#Cc1cnn2c(C(F)(F)F)cc(-c3cccs3)nc12, the fold change is reported as 1.09 (inactive). For CC1N=C(c2ccccc2F)c2cc(Cl)ccc2N(Cc2cc(=O)n3ccccc3n2)C1=O (centres undefined), the fold change was -1.26 (inactive). With CCN1CCN(c2ccc3nncn3n2)CC1 the fold change was -1.39 (inactive).
